Results filed as inconclusive are left out. A call without a number means that no potency is given here. Calls of active or inactive are those of the source. Unless noted, calls follow the shape of the dose curve; as a rule, active = well fitted inhibition curve with a large enough effect; inconclusive = small, poorly fitted or top-dose-only effect; inactive = flat fitted curve, though single readings scatter.
Columns and labels:
[1] = target: Glutathione peroxidase 1 (Homo sapiens) (UniProt P07203); assay: Primary qHTS Assay for Inhibitors of Recombinant Selenoprotein Glutathione Peroxidase 1 (GPX1) (AID 1845191); also: nearly all actives have a fitted effect of over 65% in size; also: potency is read from the fitted curve at half-maximal effect
Glutathione peroxidase 1 (Homo sapiens), sequence (P07203 whole entry, looked up): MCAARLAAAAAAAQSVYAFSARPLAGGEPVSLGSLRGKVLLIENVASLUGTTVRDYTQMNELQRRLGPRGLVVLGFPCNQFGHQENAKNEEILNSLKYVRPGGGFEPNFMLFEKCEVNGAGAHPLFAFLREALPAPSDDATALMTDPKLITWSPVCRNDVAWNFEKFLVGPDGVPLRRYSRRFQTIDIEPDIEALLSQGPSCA
Procedure, shortened: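 10 nM GPX1 + cpd, 30 min RT; start w/ 1 mM GSH, 0.5 mM cumene hydroperoxide, 0.5 mM NADPH, 100 nM GR, 0.01% BSA; buffer 50 mM Tris-HCl pH 7.5, 2 mM EDTA, 150 mM NaCl; Fl 340/450, 0 & 15 min.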

[2] = target: Phospholipid hydroperoxide glutathione peroxidase GPX4 (Homo sapiens) (UniProt P36969); assay: Primary qHTS Assay for Inhibitors of Recombinant Selenoprotein Glutathione Peroxidase 4 (GPX4) (AID 1845192); also: nearly all actives have a fitted effect of over 65% in size; also: potency is read from the fitted curve at half-maximal effect
Phospholipid hydroperoxide glutathione peroxidase GPX4 (Homo sapiens), sequence (P36969 whole entry, looked up): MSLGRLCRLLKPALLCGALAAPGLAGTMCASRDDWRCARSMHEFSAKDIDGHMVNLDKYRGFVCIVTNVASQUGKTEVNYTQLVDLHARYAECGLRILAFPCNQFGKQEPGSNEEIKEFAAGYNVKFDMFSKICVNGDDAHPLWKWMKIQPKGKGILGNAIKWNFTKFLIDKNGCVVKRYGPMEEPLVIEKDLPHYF
Procedure, shortened: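 NADPH consumption, followed by fluorescence at 340/450 nm between 0 and 15 min, reports GPX4 activity via coupled glutathione reductase (100 nM). Enzyme 200 nM was pre-exposed to compound 30 min; 0.5 mM cumene hydroperoxide and 1 mM GSH served as substrates.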

[3] = qHTS drug screen for cell cycle checkpoint inhibitors in PARPi-resistant BRCA-mutant ovarian cancer cell lines. (AID 1963452; calls by dose curve; also: potency is read from the fitted curve at half-maximal effect); settings: PEO1/OlaR viability, CellTiter-Glo luminescence, 96 h; for Z-AUC: stronger effect = lower value
Procedure, shortened: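 PEO1, PEO4 and PEO1/OlaR ovarian cancer cells, 600 per well, exposed 96 h at 37C to a dilution series. Viability read by CellTiter-Glo luminescence, normalized to DMSO and empty wells; activity summarized as Z-AUC.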

[4] = target: Luciferin 4-monooxygenase (Photinus pyralis) (UniProt P08659); assay: Biochemical firefly luciferase enzyme assay for NPC (AID 624030);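 also: purified P. pyralis luciferase at 10 nM with luciferin and ATP substrate; nearly all actives have a fitted effect of over 70% in size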
Luciferin 4-monooxygenase (Photinus pyralis), sequence (P08659 whole entry, looked up): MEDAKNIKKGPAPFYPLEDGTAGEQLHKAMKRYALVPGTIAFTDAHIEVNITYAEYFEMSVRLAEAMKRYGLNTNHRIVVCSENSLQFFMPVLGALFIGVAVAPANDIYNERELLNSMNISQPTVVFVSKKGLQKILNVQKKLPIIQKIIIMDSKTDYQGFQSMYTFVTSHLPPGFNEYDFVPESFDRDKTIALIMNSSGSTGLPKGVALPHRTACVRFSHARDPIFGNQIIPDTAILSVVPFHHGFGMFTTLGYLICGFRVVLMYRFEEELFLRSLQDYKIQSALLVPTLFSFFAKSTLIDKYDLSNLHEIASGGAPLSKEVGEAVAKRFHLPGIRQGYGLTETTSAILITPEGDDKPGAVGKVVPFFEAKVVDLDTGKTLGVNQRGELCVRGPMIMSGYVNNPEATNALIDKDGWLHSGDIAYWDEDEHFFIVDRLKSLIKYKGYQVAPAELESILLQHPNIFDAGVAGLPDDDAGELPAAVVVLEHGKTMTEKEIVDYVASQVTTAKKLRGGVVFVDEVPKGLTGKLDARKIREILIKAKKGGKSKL
Procedure, shortened: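 Direct inhibition of firefly luciferase enzyme (10 nM final, 50 mM Tris Acetate) assessed by luminescence within 5 minutes. Percent activity scaled between DMSO and PTC124 positive control, with concentration-effect curves classified by fit quality and response.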

[5] = qHTS profiling for inhibitors of Plasmodium falciparum proliferation (AID 504749); also: nearly all actives have a fitted effect of over 60% in size; also: potency is read from the fitted curve at half-maximal effect; settings: P. falciparum in erythrocytes, SYBR Green DNA, 72 h, at 28.7 µM (top of the series)
Procedure, shortened: (§1)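 Infected RBCs, 0.3% parasitemia/2.5% Hct final; cpd 72 h, 37 C, 5% CO2; lysis buffer with saponin/triton/SYBR Green I, o/n RT dark; FI 485/535; norm. to artemisinin (0.29 uM) and DMSO.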

AS120 = assay: as above; settings: P. falciparum in erythrocytes, SYBR Green DNA, 72 h; series mostly up to 28.7 µM
Procedure, shortened: as §1

ATS189 = assay: as above; settings: P. falciparum in erythrocytes, SYBR Green DNA, 72 h; series mostly up to 28.7 µM
Procedure, shortened: as §1

CP192 = assay: as above; settings: P. falciparum in erythrocytes, SYBR Green DNA, 72 h; series mostly up to 28.7 µM
Procedure, shortened: as §1

CP194 = assay: as above; settings: P. falciparum in erythrocytes, SYBR Green DNA, 72 h; series mostly up to 28.7 µM
Procedure, shortened: as §1

CP247 = assay: as above; settings: P. falciparum in erythrocytes, SYBR Green DNA, 72 h; series mostly up to 28.7 µM
Procedure, shortened: as §1

CP262 = assay: as above; settings: P. falciparum in erythrocytes, SYBR Green DNA, 72 h; series mostly up to 28.7 µM
Procedure, shortened: as §1

CP269 = assay: as above; settings: P. falciparum in erythrocytes, SYBR Green DNA, 72 h; series mostly up to 28.7 µM
Procedure, shortened: as §1

CP291 = assay: as above; settings: P. falciparum in erythrocytes, SYBR Green DNA, 72 h; series mostly up to 28.7 µM
Procedure, shortened: as §1

CP297 = assay: as above; settings: P. falciparum in erythrocytes, SYBR Green DNA, 72 h; series mostly up to 28.7 µM
Procedure, shortened: as §1

CP315 = assay: as above; settings: P. falciparum in erythrocytes, SYBR Green DNA, 72 h; series mostly up to 28.7 µM
Procedure, shortened: as §1

CP329 = assay: as above; settings: P. falciparum in erythrocytes, SYBR Green DNA, 72 h; series mostly up to 28.7 µM
Procedure, shortened: as §1

CP335 = assay: as above; settings: P. falciparum in erythrocytes, SYBR Green DNA, 72 h; series mostly up to 28.7 µM
Procedure, shortened: as §1

DIV17 = assay: as above; settings: P. falciparum in erythrocytes, SYBR Green DNA, 72 h; series mostly up to 28.7 µM
Procedure, shortened: as §1

GB4 = assay: as above; settings: P. falciparum in erythrocytes, SYBR Green DNA, 72 h; series mostly up to 28.7 µM
Procedure, shortened: as §1

HB3 = assay: as above; settings: P. falciparum in erythrocytes, SYBR Green DNA, 72 h; series mostly up to 28.7 µM
Procedure, shortened: as §1

[6] = measured here: PEO1 parental Z-AUC

## C[C@H]1C[C@H]2[C@H]3CCC4=CC(=O)C=C[C@]4(C)[C@@]3(F)[C@@H](O)C[C@]2(C)[C@@]1(OC(=O)c1ccccc1)C(=O)CO
[1]
  Potency: inactive
[2]
  Potency: inactive

## O=C(O)[C@@H]1C(=CCO)O[C@@H]2CC(=O)N12
[1]
  Potency: inactive
[2]
  Potency: inactive

## CSCC[C@H](N)C(=O)O
[1]
  Potency: inactive
[2]
  Potency: inactive

## CC(C)OC(=O)CCC/C=C\C[C@@H]1[C@@H](CC[C@@H](O)CCc2ccccc2)[C@H](O)C[C@@H]1O
[1]
  outcome: inactive [at 9.52 µM]
[2]
  activity change, negative = inhibition: 4.91% [at 9.73 µM] (inactive)

## CCCCCCCCCC(=O)OC1(c2ccc(Cl)cc2)CCN(CCCC(=O)c2ccc(F)cc2)CC1
[1]
  Potency: inactive
[2]
  Potency: inactive

## CSCCNc1nc(SCCC(F)(F)F)nc2c1ncn2[C@@H]1O[C@H](COP(=O)(O)OP(=O)(O)C(Cl)(Cl)P(=O)(O)O)[C@@H](O)[C@H]1O
[1]
  Potency: inactive
[2]
  Potency: inactive

## CCCCCCCC/C=C/CCCCCCCC(=O)O
[1]
  Potency: inactive
[2]
  Potency: 11.2 µM (active)

## C=CC1(C)CC(=O)C2(O)C(C)(O1)C(OC(C)=O)C(OC(=O)CCN(C)C)C1C(C)(C)CCC(O)C12C (stereo not drawn)
[1]
  Potency: inactive
[2]
  Potency: inactive

## CN(C)CCCOc1ccc(-c2ccc3ncc4c(c3c2)n(C2CCOCC2)c(=O)n4C)cn1
[1]
  Potency: inactive
[2]
  Potency: inactive
[3]
  Potency: 3.01 µM (active)
[3]; [6]
  Z-AUC: -1.35
[3]; measured here: PEO4 Z-AUC
  Z-AUC: -1.31

## CC(OC(=O)OC1CCCCC1)OC(=O)C1=C(CSc2nnnn2CCN(C)C)CS[C@@H]2[C@H](NC(=O)Cc3csc(N)n3)C(=O)N12 (stereo partly drawn)
[1]
  Potency: 7.18 µM (active)
[2]
  Potency: 8.91 µM (active)

## c1ccc2scnc2c1
[1]
  Potency: inactive
[2]
  Potency: inactive

## O=C(/C=C/c1ccc(Cl)cc1)N1CCC2(CC1)CN(Cc1ccc(Cl)c(Cl)c1)C(=O)O2
[1]
  Potency: inactive
[2]
  Potency: inactive
[3]
  Z-AUC: 1.05 (inactive)
[3]; [6]
  Z-AUC: -0.18
[3]; measured here: PEO4 Z-AUC
  Z-AUC: 0.00813

## CCC(C)n1ncn(-c2ccc(N3CCN(c4ccc(OCC5COC(Cn6cncn6)(c6ccc(Cl)cc6Cl)O5)cc4)CC3)cc2)c1=O (stereo not drawn)
[4]
  Potency: inactive
[1]
  Potency: inactive
[2]
  Potency: inactive
[3]
  Z-AUC: -0.487 (inactive)
[3]; [6]
  Z-AUC: 0.019
[3]; measured here: PEO4 Z-AUC
  Z-AUC: -0.0223
[5]; parasite line A
  activity, negative = inhibition: 0.495% (inactive)
[5]; parasite line B
  activity, negative = inhibition: -11% (inactive)
AS120
  Potency: inactive
ATS189
  Potency: inactive
CP192
  Potency: inactive
CP194
  Potency: inactive
CP247
  Potency: inactive
CP262
  Potency: inactive
CP269
  Potency: inactive
CP291
  Potency: inactive
CP297
  Potency: inactive
CP315
  Potency: inactive
CP329
  Potency: inactive
CP335
  Potency: 4.26 µM (active)
DIV17
  Potency: inactive
GB4
  Potency: inactive
HB3
  Potency: inactive

— PubChem BioAssay (NCATS)
